In the library only some 21% were active in any assay of this set; here they are far more common.
ClpP mod: qHTS Assay for Activators of ClpP. ATP-dependent Clp protease proteolytic subunit (Bacillus subtilis (strain 168)), P80244. purified B. subtilis ClpP, FRET peptide cleavage, 20 min. Potency, µM (highest dose often 57.5 µM). 1.9% of 340,000 active. AID 651965, 2013; active = well fitted falling curve with a large enough effect; inconclusive = small, poorly fitted or top-dose-only effect; inactive = no such curve, though single readings can be large or run the other way; note: the source files actives as falling curves though it sought activators and does not explain the sign; nearly all actives have a fitted effect of over 65% in size
Target sequence (P80244 whole entry, looked up): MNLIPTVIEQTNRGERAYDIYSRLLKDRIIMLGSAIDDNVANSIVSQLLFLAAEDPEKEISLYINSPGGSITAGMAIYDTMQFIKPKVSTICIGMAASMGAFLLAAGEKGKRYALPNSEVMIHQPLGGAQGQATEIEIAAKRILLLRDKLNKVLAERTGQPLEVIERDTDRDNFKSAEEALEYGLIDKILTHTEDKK
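FRET quenching reversal measured ClpP activation: 10 microg/mL B. subtilis ClpP at pH 8 with the FRET-FV decapeptide, read at 430 nm after 320 nm excitation. The 20-min minus 0-min signal was scaled between DMSO/no-enzyme wells and ADEP (5.8 microM final).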
TDP1 cell CPT: DT40-hTDP1 cell growth loss with CPT | Potency, µM (highest dose often 46.2 µM), hits mostly inhibitors | 12% of 420,000 active | AID 686979 | chicken DT40 Tdp1-/-;hTDP1 cells + 20 nM CPT, ATP luminescence, 48 h; note: nearly all actives have a fitted effect of over 55% in size
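Cell growth measured by CellTiter-Glo luminescence after a minimum 48 h, 37 C compound exposure with 20 nM CPT in Tdp1-knockout DT40 cells stably expressing hTDP1, seeded 400/well; qHTS titration format.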
DRD3 antagonist: blocks the human D3 dopamine receptor; D3R cells, DiscoveRx beta-arrestin luminescence, antagonist mode; hits give low values; 2.5% of 360,000 active; max response, negative = inhibition, %; AID 652054; P35462; in the data active = max response below about -50%; inconclusive = no clear call, values can overlap the other calls
Target sequence (P35462 whole entry, looked up): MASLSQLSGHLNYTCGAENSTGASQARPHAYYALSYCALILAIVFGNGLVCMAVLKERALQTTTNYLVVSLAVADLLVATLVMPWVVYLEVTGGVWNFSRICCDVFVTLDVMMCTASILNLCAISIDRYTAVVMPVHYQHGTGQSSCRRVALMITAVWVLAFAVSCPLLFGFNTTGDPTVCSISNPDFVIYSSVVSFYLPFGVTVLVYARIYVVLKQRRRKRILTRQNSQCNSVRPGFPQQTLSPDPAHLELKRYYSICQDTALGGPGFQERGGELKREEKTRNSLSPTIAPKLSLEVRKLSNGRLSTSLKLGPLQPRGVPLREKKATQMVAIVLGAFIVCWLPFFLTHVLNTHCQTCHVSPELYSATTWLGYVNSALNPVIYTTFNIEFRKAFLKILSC
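Cells expressing the human receptor were seeded at 1500 cells/well, incubated overnight at 37 degrees C in 5% CO2, then exposed to library compounds with dopamine controls for 90 minutes at 37 degrees C before luminescent detection.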
TDP1 cell noCPT: qHTS for Inhibitors of human tyrosyl-DNA phosphodiesterase 1 (TDP1): qHTS in cells in absence of CPT; DT40 Tdp1-/- hTDP1 cells, no CPT, ATP luminescence, 48 h; Potency, µM (series often up to 46.2 µM), actives largely listed as inhibitors; 15% of 420,000 active; note: nearly all actives have a fitted effect of over 55% in size
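DT40 Tdp1-/-;hTDP1 cells, no CPT (DMSO vehicle only), 400 cells/well; compounds pin-transferred; ≥48 hr, 37 °C; CellTiter-Glo 30 min RT dark, luminescence read.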
DRD3 agonist: agonists of human D3 dopamine receptor | 0.58% of 410,000 active | D3R DiscoveRx beta-arrestin cells, luminescence, 90 min | P35462 | AID 652048 | max activation, %; in the data active = max activation above about 30%
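Cells at 1500/well, incubated overnight, then treated with pinned compounds (dopamine as control) for 90 min at 37 degrees C. DiscoveRx reagent added for 30 - 60 minutes at room temperature; luminescence read.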
IL1B secr inh: inflammasome signaling inhibition, IL-1 beta readout | 4.7% of 360,000 active | activity change, % at 57.5 µM | THP-1 LPS/ATP IL-1B secretion, AlphaLISA, 16 h; hits give low values; in the data active = activity change below about -50%; inconclusive = mostly about -30% to -49%
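THP-1 cells pretreated 1 hr with compounds (up to 57.5 uM final), then stimulated with LPS (250 ng/mL final) plus ATP (1.25 mM final); secreted IL-1B measured by AlphaLISA after 16 hr, decreased signal indicating inhibition.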
Large screens that a line does not name were inactive. Unless noted, calls come from the whole dose curve; as a rule, active = well fitted inhibition curve with a large enough effect; inconclusive = small, poorly fitted or top-dose-only effect; inactive = flat fitted curve, though single readings scatter.

COc1ccc(-c2cc(C(=O)NCC3CCCCC3)[nH]n2)c(C)c1	TDP1 cell CPT inconclusive, DRD3 antagonist -79, TDP1 cell noCPT inconclusive
N#Cc1cccc(NC(=O)CSc2cccc[n+]2[O-])c1	none (no result: ClpP mod)
O=C1C2CCCCN2C(=O)N1CCCCN1CCN(c2cccc(C(F)(F)F)c2)CC1 (stereo unspecified)	TDP1 cell CPT 10µM, DRD3 antagonist -140, TDP1 cell noCPT inconclusive, IL1B secr inh inconclusive (no result: ClpP mod)
CCCn1c(SC(C)C(=O)NCC2CCCO2)nc2sc3c(c2c1=O)CCC3 (stereo unspecified)	TDP1 cell CPT inconclusive, TDP1 cell noCPT inconclusive (no result: ClpP mod)
CC(Nc1nc(-c2ccncc2)nc2ccccc12)c1ccccc1 (stereo unspecified)	TDP1 cell CPT 18µM, TDP1 cell noCPT 18µM
O=C(Nc1cccc(Cl)c1)OCCN1CCN(Cc2ccccc2)CCC1=O	TDP1 cell CPT inconclusive, TDP1 cell noCPT 18.4µM, DRD3 agonist 33.6
CC(=O)NCCCNC(=S)NCCCN(Cc1ccc(Cl)cc1)c1ccc(Br)cn1	TDP1 cell CPT inconclusive, TDP1 cell noCPT inconclusive (no result: DRD3 antagonist, DRD3 agonist, IL1B secr inh)
COc1cccc(CNC(=O)CCCSc2ccccc2)c1	none (no result: ClpP mod)
CCC(CC)c1nn2c(=O)cc(COc3ccc(NC(=O)c4ccccc4C)cc3)nc2s1	TDP1 cell CPT inconclusive, TDP1 cell noCPT 2.3µM (no result: DRD3 antagonist, IL1B secr inh)
O=C(CCC(=O)Nc1ccc(Cl)cc1Cl)N/N=C/c1ccc([N+](=O)[O-])o1	TDP1 cell CPT 2.59µM, TDP1 cell noCPT 2.91µM, IL1B secr inh -77.1 (no result: ClpP mod)
CC(C)C(NC(=O)C1CCCCC1)C(=O)NCCc1ccccc1 (stereo unspecified)	none
COc1ccc(CCNC(=O)c2cc(-c3cccs3)on2)cc1OC	TDP1 cell CPT inconclusive, DRD3 agonist 36
CC1(C(=O)Nc2cnc3ccccc3c2)CCN1Cc1ccccc1Cl (stereo unspecified)	TDP1 cell CPT 16µM, TDP1 cell noCPT 15µM
COc1ccc(CCN2CCCC(CN(C)Cc3cccc(OC)c3)C2)cc1 (stereo unspecified)	TDP1 cell CPT inconclusive, TDP1 cell noCPT inconclusive (no result: ClpP mod)
CC=C1OC(n2cnc3c(N)ncnc32)C(O)C1O (stereo unspecified)	TDP1 cell CPT inconclusive, TDP1 cell noCPT inconclusive
Cc1cccc(OCCCCCNCCO)c1	none
CCN(CC)CCN1C(=O)/C(=C\c2ccc(Cl)c([N+](=O)[O-])c2)SC1=Nc1ccc(OC)cc1	TDP1 cell CPT 21µM, DRD3 antagonist -102, TDP1 cell noCPT 16µM, IL1B secr inh -99 (no result: ClpP mod)
CCOc1ccc(NS(=O)(=O)c2cnc(Cl)c(Cl)c2)cc1	TDP1 cell CPT inconclusive, TDP1 cell noCPT inconclusive, IL1B secr inh -99.2
Cc1cc(C)n2c(Nc3ccccc3)c(-c3ccccc3)nc2n1	TDP1 cell CPT 16µM, TDP1 cell noCPT inconclusive (no result: DRD3 antagonist, IL1B secr inh)
C#CCNC(=O)C1=C[C@@H](c2ccc(Br)cc2)[C@H](CCCO)[C@@H](OCC)O1	TDP1 cell CPT 15µM, TDP1 cell noCPT 15µM
COc1ccc(S(=O)(=O)Nc2ccc(F)c(F)c2)cc1Cl	TDP1 cell CPT inconclusive
COc1ccccc1NC(=O)N1CCN(c2nnc(C)c3c(C)n(-c4ccccc4)nc23)CC1	TDP1 cell CPT inconclusive, TDP1 cell noCPT inconclusive (no result: DRD3 antagonist, IL1B secr inh)
Cc1ccc(CN2CCSc3ccc(C(=O)NCC(C)c4ccccc4)cc32)cc1 (stereo unspecified)	TDP1 cell CPT inconclusive, TDP1 cell noCPT 23µM (no result: DRD3 antagonist, IL1B secr inh)
CC(OC(=O)c1cccc(-n2cnnn2)c1)C(=O)NCc1ccccc1 (stereo unspecified)	none (no result: ClpP mod)
O=C(O)C1CC=C(Cl)CC1C(=O)NC1CCCCC1 (stereo unspecified)	none
COC(=O)C(NC(=O)CCc1c(C)nc2c(-c3ccccc3)c(C)nn2c1C)C(C)C (stereo unspecified)	TDP1 cell CPT inconclusive, TDP1 cell noCPT 26µM (no result: DRD3 antagonist, IL1B secr inh)
Cc1ccc2[nH]c3c(c2c1)CNCC3	DRD3 antagonist -58 (no result: ClpP mod)
Cc1ccc(C)c2[nH]c(=O)c(CN(Cc3nnnn3C3CCCCC3)CC3CCCO3)cc12 (stereo unspecified)	TDP1 cell CPT 15µM, TDP1 cell noCPT 23µM, IL1B secr inh inconclusive
COC(=O)[C@@]1(Cc2ccc(F)cc2)[C@H]2c3cc(C(=O)N(C)C)n(Cc4ccccc4)c3C[C@H]2CN1C(=O)c1ccccc1	TDP1 cell CPT 5.17µM, TDP1 cell noCPT 20.6µM
N=c1c(C(=O)NCc2ccc(F)cc2)cc2c(=O)n3ccccc3nc2n1Cc1ccco1	TDP1 cell CPT 16µM, DRD3 antagonist inconclusive, TDP1 cell noCPT 16µM
CCOC(=O)Cc1csc(NC(=O)COc2cc(C)cc(C)c2)n1	TDP1 cell noCPT inconclusive
CCN1C(=O)c2ccccc2Sc2ccc(C(=O)NCCCN3CCOCC3)cc21	none (no result: ClpP mod)
O=C(COc1ccccc1F)Nc1ccc2nc(SCC(=O)N3CCc4ccccc43)sc2c1	TDP1 cell CPT 7.31µM, TDP1 cell noCPT 5.17µM (no result: DRD3 antagonist, IL1B secr inh)
CCOC(=O)N1CCN(C(=O)c2cccc(N3C(=O)NC4CC3(C)Oc3ccc(Cl)cc34)c2)CC1 (stereo unspecified)	TDP1 cell CPT inconclusive, TDP1 cell noCPT 3.3µM
CC(C)(C)c1ccc(C2CC2C(=O)N/N=C\c2ccc[nH]2)cc1 (stereo unspecified)	TDP1 cell CPT inconclusive, TDP1 cell noCPT inconclusive, IL1B secr inh -61 (no result: ClpP mod)
CCN(CC)CCCN1C=C2C(=O)C(C)(OC(=O)C3CCCC3)C(=O)C(c3ccccc3)=C2C=C1CCCC(=O)OC (stereo unspecified)	none
COC(=O)[C@]1(CC(C)C)N[C@H](c2ccc(-c3ccc(F)cc3)cc2)[C@@H]2C(=O)N(C)C(=O)[C@@H]21	TDP1 cell CPT 18.4µM, TDP1 cell noCPT inconclusive
N#CC1=C(N)NC(SCC(=O)c2ccc(Br)cc2)=C(C#N)C12CCCCC2	TDP1 cell CPT inconclusive, TDP1 cell noCPT inconclusive
COc1ccc(NC(=O)C[C@H]2C(=O)N(Cc3ccccc3)C[C@@H]2CSC)cc1	TDP1 cell CPT inconclusive, TDP1 cell noCPT inconclusive
Cc1noc2ncnc(N3CCCC(C(=O)NC(C)C)C3)c12 (stereo unspecified)	TDP1 cell noCPT inconclusive (no result: DRD3 antagonist, IL1B secr inh)
CCOc1ccc(C2CC(=O)c3c([nH]c(C(=O)OCC4CCCCC4)c3C)C2)cc1 (stereo unspecified)	TDP1 cell CPT inconclusive, TDP1 cell noCPT 18µM (no result: DRD3 antagonist, IL1B secr inh)
O=C(NCC(c1cccnc1)N1CCN(c2ccccc2F)CC1)c1ccccc1 (stereo unspecified)	TDP1 cell CPT inconclusive, TDP1 cell noCPT inconclusive
CCc1nccn1C(=O)c1cnn2c(C(F)F)cc(-c3ccc(C)cc3)nc12	TDP1 cell CPT 21µM, DRD3 antagonist inconclusive, TDP1 cell noCPT 15µM (no result: IL1B secr inh)

Assay outcomes as filed in PubChem.
